# Only some compounds are listed: those with a hit (about 7.2% of all), similar ones and a draw of the others.
# Lassa entry inh: inhibitors of Lassa virus binding or cell entry; 300,000 tested, 1.2% active; Lassa virus pseudotype entry inhibition, cell reporter; AID 540256; Potency, µM (series often up to 37.9 µM), hits mostly inhibitors; calls by dose curve; tested in HEK293 cells; also: nearly all actives have a fitted effect of over 50% in size
# Marburg entry inh: blocks Marburg virus binding to or entry into cells; Marburg virus pseudotyped entry inhibition, cell reporter; Potency, µM (series often up to 37.8 µM), usual class: inhibitors; 300,000 tested, 1.8% active; AID 540276; calls by dose curve; tested in HEK293 cells
# FMDV antiviral: foot and mouth disease virus antiviral activity; 410,000 tested, 1.2% active; FMDV antiviral cell-based qHTS; Potency, µM (highest dose often 57.9 µM), actives largely listed as inhibitors; calls by dose curve; tested in HEK293T cells; also: read-out not given here; nearly all actives have a fitted effect of over 45% in size
# Sm TGR inh: S. mansoni TGR enzyme inhibition; purified TGR, DTNB reduction, TNB absorbance 405 nm; Q962Y6; AID 485364; Potency, µM (series often up to 114 µM), hits mostly inhibitors; 360,000 tested, 3% active; also: nearly all actives have a fitted effect of over 60% in size
#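 First, TGR (20 nM dispensed) and NADPH were mixed with compound. Second, a 15 min room-temperature incubation followed. Third, further NADPH and then DTNB were added to start the reaction. Finally, TNB absorbance was monitored kinetically.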
# RE007 growth inh: less growth of the S. pombe RE007 Vpr strain. S. pombe RE007 Vpr strain, BacTiter-Glo ATP luminescence, 24 h. Potency, µM (highest dose often 92.2 µM), most hits filed as inhibitors. 360,000 tested, 0.21% active; active = well fitted falling curve with a large enough effect; inconclusive = small, poorly fitted or top-dose-only effect; inactive = no such curve, though single readings can be large or run the other way; also: nearly all actives have a fitted effect of over 50% in size
#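 Fission yeast RE007 carrying one integrated HIV-1 vpr copy, seeded at OD 0.01 in PMG+AL medium with 23 nL pinned compound. Grown 24 h at 30 degrees; viability read by BacTiter-Glo luminescence after 5 min.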
# HCV inh: blocks hepatitis C virus; 340,000 tested, 3.4% active; Potency, µM (titrated, usually from 41.8 µM), hits mostly inhibitors; Huh7.5.1 HCVcc-Cre infection, luciferase reporter, 44 h
#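 After 44 h co-culture of compound, cells and HCVcc-Cre (~0.5 moi), substrate is added for 15 min at room temperature and luciferase measured over 15 sec. Cells were seeded at 1,000/well and pre-cultured 4 h.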
# A number is an active result; – = inactive; ? = inconclusive; · = no result shown; ! = repeats disagree; [ ] = dose if it differs, or a comment. Unless noted, calls follow the shape of the dose curve; as a rule, active = well fitted curve in the direction sought with a large enough effect; inconclusive = small, poorly fitted or top-dose-only effect, or another doubt; inactive = no such curve, though single readings can be large; an effect the other way counts as inactive or inconclusive.
SMILES,Lassa entry inh,Marburg entry inh,FMDV antiviral,Sm TGR inh,RE007 growth inh,HCV inh
CC1CC(C)CN(C(=O)c2ccc(-c3ccc([N+](=O)[O-])cc3)o2)C1 (stereo unspecified),·,·,–,3.2µM,?,–
Nc1ccc(C#Cc2c(-c3ccsc3)oc3ccc(N4CCOCC4)cc23)cc1,·,·,–,·,–,–[8.37 µM]
CCN(CC)c1ccc(NC(=O)c2sc3nc(-c4ccccc4)cn3c2C)cc1,?,·,–,–,·,·
CCc1ccccc1NC(=O)CSc1nnc(-c2nonc2NC(C)=O)n1C,–,–,–,–,·,·
O=C(CC1C(=O)OCCN1Cc1ccccc1)Nc1cccc(Cl)c1 (stereo unspecified),–,–,–,?,·,·
Cc1cccc(NC(=O)CN2CCN(C(=O)CNC(=O)c3ccc(-c4ccccc4)cc3)CC2)c1C,·,·,20µM,·,–,·
Cc1cc(C(=O)OC(C)C(=O)Nc2nc(-c3ccccc3)cs2)c(C)o1 (stereo unspecified),13µM,?,·,–,–,?
O=C(N/N=C/c1ccc(N2CCCCC2)o1)c1ccccc1[N+](=O)[O-],–,?,–,4µM,·,–
COCCn1c(C)cc(O)c(C(c2ccccc2)N2CCN(CCO)CC2)c1=O (stereo unspecified),–,·,–,3.5µM,·,·
O=c1c2ccccc2nc(N/N=C/c2c(O)ccc3ccccc23)n1O,0.631µM,0.794µM,–,–,–,0.891µM
CO[C@]1(NC(=O)C(C(=O)O)c2ccc(O)cc2)C(=O)N2C(C(=O)O)=C(CSc3nnnn3C)COC21 (stereo partly specified),·,·,–,·,·,·
Cc1nc2sc(-c3ccccc3)cc2c(=O)n1N,·,·,40µM,–,?,–
COc1ccc(CCNC2=C(Cl)C(=O)N(CCc3ccccc3)C2=O)cc1OC,–,?,22µM,–,–,13µM
Cc1ccc(C2(CCNCc3ccc(N(C)C)cc3)CCOC(C(C)C)C2)cc1 (stereo unspecified),?,?,–,–,–,?
CCOC(=O)c1cccc(NC(=O)CCc2nc(-c3ccccc3F)no2)c1,–,–,?,–,–,?
COc1ccccc1CCNCc1ccc(OC)c(OCc2ccccc2)c1,?,?,?,?,–,10µM
CN(C)c1nc(OCCNC(=O)Nc2ccccc2)nc(N2CCOCC2)n1,·,–,–,–,·,?
CC(C)(C)C1=CC=C(C(C)(C)C)C(=O)C1=O,·,·,·,25.1µM,·,·
COC(=O)CSc1ncnc2c1sc1nc(-c3ccco3)c3c(c12)CC(C)(C)OC3,·,·,·,4µM,·,–
CC(=O)c1cn(CCOc2ccc(F)cc2)c2ccccc12,·,·,?,–,–,12.6µM
CCN(CC)c1ccc2c(Cl)c(Br)c(=O)oc2c1,?,?,?,?,–,?
CNC(=S)N/N=C/C1=CCC2CC1C2(C)C (stereo unspecified),1.3µM,–,–,–,–,–
CCOc1ccc(S(=O)(=O)N2CCCCC2)cc1NC(=O)C1COc2ccccc2O1 (stereo unspecified),–,?,?,–,–,10µM
Cc1ccc(S(=O)(=O)N2CCN(C(=O)c3cc(-c4ccc(Br)cc4)n[nH]3)CC2)c(C)c1,–,·,?,–,·,·
Cc1cc(Nc2cccc(C)c2C)n2cnnc2n1,–,–,?,–,·,·
SMILES,Lassa entry inh,Marburg entry inh,FMDV antiviral,Sm TGR inh,RE007 growth inh,HCV inh
O=C(C(=O)c1cc(Br)ccc1O)c1cc(Br)ccc1O,?,?,–,·,–,?
COc1cc(CNCC(C)C)c(Br)cc1OCC(=O)NCc1ccccc1,–,–,–,28µM,–,?
CCOC(=O)Cc1csc(SCC(=O)Nc2cccc(Cl)c2)n1,–,?,–,–,–,–
CC(C)Cn1c([N+](=O)[O-])nc2c1c(=O)[nH]c(=O)n2C,7.1µM,?,28µM,22µM,–,?
O=C(Nc1nc2ccc(F)cc2s1)C1=NN(c2ccccc2)C(=O)CC1,–,–,–,–,–,–
C[n+]1ccccc1/C=N\O,·,–,·,·,·,·
COc1ccc(NC(=O)CCc2c(C)nc3nc(CNC(=O)OC(C)(C)C)nn3c2C)cc1OC,–,–,–,–,·,·
CCNC(=O)CN1C(=O)NC(Cc2ccccc2)(Cc2ccccc2)C1=O,–,–,–,–,–,–
O=C(Nc1nc2ccc(F)cc2s1)c1ccccn1,?,?,11µM,–,14µM,?
COc1ccc(N2CCN(C(=O)CCCn3c(=O)[nH]c4ccsc4c3=O)CC2)cc1,·,–,–,–,–,–
